Source: PubChem BioAssay (NCI)
This is part of a sample that, as a whole, favours compounds with a hit. Of some 83,000 tested, about 20% had one in any assay.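 Cells were grown in 96-well plates and exposed to the test compound at a single concentration for 48 hours; results are reported as percent growth, with values below 10 considered active.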 Unmarked numbers belong to inactive results. Active and inactive are the calls of the source.

Legend:
Assay in all cases: NCI-60 one-dose screen, 48 h (100 = growth as untreated, 0 = no growth, -100 = all killed)
Conditions in all cases: 10 µM unless noted
[1] = system: NCI-H23 lung
[2] = system: NCI-H226 lung
[3] = system: NCI-H322M lung
[4] = system: HOP-62 NSCLC
[5] = system: NCI-H460 lung
[6] = system: HOP-92 NSCLC
[7] = system: NCI-H522 lung
[8] = system: A549/ATCC NSCLC
[9] = system: 786-0 renal
[10] = system: COLO 205 colon

| SMILES | growth [1] | growth [2] | growth [3] | growth [4] | growth [5] | growth [6] | growth [7] | growth [8] | growth [9] | growth [10] |
| --- | --- | --- | --- | --- | --- | --- | --- | --- | --- | --- |
| O=c1c(-c2nc(-c3ccccc3)c(-c3ccccc3)[nH]2)coc2ccc(F)cc12 | 60.7% | 65.1% | 73.1% | 70.1% | 19% | 88.1% | 71.7% | 40% | 87.2% | 53% |
| Fc1ccc(Nc2nnc(-c3c[nH]c4ccccc34)o2)cc1 | 85.7% | 70.2% | 94.5% | 71% | 91.9% | 58.2% | 48.7% | 77.5% | 94.7% | 127% |
| Cc1ccc(C(=O)C[n+]2cccc3c4ccccc4ccc32)cc1 | 27.4% | 36.3% | 43.3% | 36.1% | 4.31% (active) | -8.04% (active) | 22.1% | 23.8% | 34.4% | 5.75% (active) |
| O=C1NC(=NC23CC4CC(CC(C4)C2)C3)N/C1=C\c1ccc2ncccc2c1 | -15.2% (active) | -38.5% (active) | 22.6% | -64.4% (active) | -68.8% (active) | -11.7% (active) | -37% (active) | -46.3% (active) | -51% (active) | 19.5% |
| COc1ccc(C(=O)C[n+]2cccc3c4ccccc4ccc32)cc1 | 28.4% | 59.1% | 68.8% | 44.2% | 19.4% | 12.5% | 28.8% | 38.2% | 66.9% | 26.5% |
| N#C/C(=C1/C(=O)Nc2ccccc21)c1nnc(NC(=O)c2ccc(-n3c(=O)[nH]c4ccccc4c3=O)cc2)s1 | 30.4% | 34.4% | 53.6% | 53.7% | 6.96% (active) | 56% | 14.3% | 49.8% | 66.1% | -0.152% (active) |
| COc1ccc(/C=C/c2nc3ccccc3c(=O)n2CC(=O)Nc2ccccc2)cc1 | 42.6% | -26.4% (active) | 46.8% | 2.16% (active) | 37% | -0.34% (active) | 89.2% | 27.5% | -42.6% (active) | 71% |
| COc1ccc(-c2cc(-c3cc(C(C)C)c(O)cc3C)nn2-c2ccc(S(N)(=O)=O)cc2)cc1 | 41.5% | 78.6% | 72.3% | 51.5% | 33.8% | 45.4% | 6.99% (active) | 40.4% | 25.5% | 122% |
| Cc1nn(-c2ccccc2)c2nc(C)n(CC(=O)N/N=C/c3ccccc3O)c(=O)c12 | 28.8% | 21.6% | 29.4% | 31.3% | 4.76% (active) | 62.5% | 6.39% (active) | 26.2% | 18.5% | 16.8% |
| Cc1ccc(-c2cc(C(=O)N=Nc3c(O)[nH]c4ccc(F)cc34)c3ccccc3n2)cc1 | 15.1% | 59% | 44.4% | 6.08% (active) | 1.25% (active) | 104% | 25.5% | 11.2% | 44% | 73.9% |
| Cc1nn(-c2ccccc2)c2nc(C)n(C(=O)N/N=C/c3cccc([N+](=O)[O-])c3)c(=O)c12 | 77.7% | 105% | 91.7% | 98.6% | 93.7% | 103% | 47.4% | 83.7% | 108% | 117% |
| Nc1nc2cc(-c3ccc4ncnc(NCc5ccccc5)c4c3)ccc2o1 | 24.4% | -45.9% (active) | -19.8% (active) | -46.1% (active) | 7.02% (active) | -39.5% (active) | -12.1% (active) | 11.4% | 9.02% (active) | 52.9% |
| FC(F)(F)CN1CCN(CCn2c(C(F)(F)F)cc3c(Cl)ncnc32)CC1 | 16.5% | 86.7% | -22.9% (active) | 40.2% | -41.2% (active) | 72.2% | -79.3% (active) | 98.8% | 84.6% | 70.5% |
